# The campaign covered roughly 1,100 compounds. About 390 (35%) were called active. About 30% were inconclusive and are not listed. The list shows a part of the results. A number with no mark means an inactive call. Calls follow the shape of the dose curve; as a rule, active = well fitted inhibition curve with a large enough effect; inconclusive = small, poorly fitted or top-dose-only effect; inactive = flat fitted curve, though single readings scatter.
# Molecular target: Luciferin 4-monooxygenase (Photinus pyralis) (UniProt P08659)
# Experiment: qHTS of Nrf2 Activators: Hit Validation in Secondary FLuc Assay; also: nearly all actives have a fitted effect of over 65% in size
# Conditions: firefly luciferase inhibition counter-screen, luminescence; series mostly up to 57.5 µM; activity, negative = inhibition: at the top concentration
# Summary of the method: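 Purified firefly luciferase is tested for inhibition by compounds in the presence of its substrates, ATP and D-luciferin, each at Km. Inhibition marks likely false positives arising from reporter-enzyme stabilization.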
# % is scaled to controls: 0 for no effect and ±100 for the full control effect; potency is read from the fitted curve at half-maximal effect.
SMILES,Potency,"activity, negative = inhibition [%]"
COc1ccc(/C(N)=N/OC(=O)c2cccc([N+](=O)[O-])c2)cc1,1.51 µM (active),–
Cn1c(/N=C(\N)c2ccccc2)nc2ccccc21,1.35 µM (active),–
Nc1nccc(/C=C/c2c(F)cccc2Cl)n1,9.53 µM (active),–
COc1ccc(Cl)cc1NC(=O)c1cc(C)no1,–,5.19
COCCNC(=O)c1ccc(-n2c(-c3ccccc3)cc3c2CCC(C)C3)cc1 (centres undefined),–,-5.53
O=C(COCc1cc(-c2ccc(F)cc2)on1)Nc1cc(Cl)ccc1O,–,2.84
O=c1cc(-c2ccco2)nc(SCc2cccc(Cl)c2)[nH]1,–,-23.2
C/C(=N\NC(=O)c1c[nH]c2ccccc12)c1ccco1,7.57 µM (active),–
Oc1ccccc1Nc1nc2ccccc2n2nnnc12,10.7 µM (active),–
O=C1C2C3C=CC(C4CC34)C2C(=O)N1/N=C/c1ccc([N+](=O)[O-])o1 (centres undefined),–,-29.9
CCCNc1ccc(-c2nc(-c3ccco3)no2)cc1[N+](=O)[O-],0.169 µM (active),–
CCOc1ccc(Br)cc1-c1noc(-c2cccs2)n1,–,-20.8
COc1ccc(N=Nc2ccc(O)c3ncccc23)cc1,9.53 µM (active),–
N#C/C(=C\C=C\c1ccccc1[N+](=O)[O-])C(=O)NC1CCCCC1,–,-27.7
CN1CCN(C(=O)/C=C/c2ccc([N+](=O)[O-])o2)CC1,–,-3.66
CN1CCCC1CCNc1ccc2c(=O)c3ccccc3oc2c1 (centres undefined),6.75 µM (active),–
Brc1ccc(C2=CC(c3ccco3)n3nnnc3N2)cc1 (centres undefined),–,-8.07
COc1cc(OC)cc(-c2nc3ccccc3s2)c1,3.79 µM (active),–
COC(=O)c1ccc2nc(-c3ccco3)c(Cc3ccccc3)n2c1,3.38 µM (active),–
CCn1c(=NC(=O)c2ccco2)sc2cccc(F)c21,6.01 µM (active),–
Clc1ccc2nc(-c3ccco3)c(Cc3ccccc3)n2c1,10.7 µM (active),–
COc1cc(-c2noc(-c3cccs3)n2)cc(OC)c1OC,–,-29
Clc1ccc(C=Cc2ccccn2)c(Cl)c1,0.338 µM (active),–
CS(=O)(=O)c1nc(S(=O)(=O)c2ccc(Cl)cc2)c(N2CCOCC2)s1,–,0.161
C1=C(c2ccc(-c3ccccc3)cc2)Nc2ncnn2C1c1ccco1 (centres undefined),10.7 µM (active),–
CNC(=O)C1CCN(S(=O)(=O)c2c(C)noc2/C=C/c2ccccc2F)CC1,–,3.63

SMILES,Potency,"activity, negative = inhibition [%]"
c1ccc(-c2cnc(-c3ccccc3)nn2)cc1,0.301 µM (active),–
Cc1ccc(CNC(=O)c2sccc2-n2cccc2)cc1,–,-11.8
O=C(Nc1ccc(F)cc1)c1sccc1SCc1cccc(C(F)(F)F)c1,–,-4.78
N#CC(C(=O)NCc1ccco1)c1nc2ccccc2nc1N1CCOCC1 (centres undefined),–,-12.9
COc1nc2ccc(C)cc2cc1-c1noc(-c2ccccc2)n1,–,-6.47
Cc1ccc(S(=O)(=O)c2nc(S(C)(=O)=O)sc2N2CC(C)OC(C)C2)cc1 (centres undefined),–,8.48
Oc1ccc(Br)cc1-c1cc(-c2ccco2)[nH]n1,16.9 µM (active),–
C=CCSc1nccc(-c2cc(Cl)sc2Cl)n1,–,-29.5
Cc1cccc(NC(=S)NC(=O)c2cccs2)n1,12 µM (active),–
O=C(CCN1C(=O)c2cccc3cccc(c23)C1=O)Nc1ccon1,–,-23.6
CCOc1c(Br)cc(C(N)=O)cc1OCc1ccccc1,–,0.994
Cc1cc(CNC(=O)c2cccc([N+](=O)[O-])c2)c2ccccc2n1,–,9.05
COc1ccc(C(C)=O)cc1OCc1ccccc1,–,2.24
Cn1cc([N+](=O)[O-])c(C(=O)Nc2ccc(-c3nc4ccccc4o3)cc2)n1,8.49 µM (active),–
O=[N+]([O-])c1cnccc1-n1nnc2ccccc21,–,4.14
O=C(Nc1ccc(F)cc1F)c1cc(-c2ccco2)nc2ccccc12,6.75 µM (active),–
COC(=O)c1ccccc1NC(=O)c1cccs1,–,-1.86
Cc1nc(NCc2ccco2)nc2c1C(=O)CC(C)C2 (centres undefined),–,3.45
c1ccc(N2CC3CCc4ccccc4C3=N2)cc1 (centres undefined),3.01 µM (active),–
Cc1ccsc1-c1ccnc(-n2cccc2)n1,15.1 µM (active),–
CNc1ccc(Br)cc(C(=O)/C=C/c2cccc(OC)c2)c1=O,8.49 µM (active),–
O=C(Nc1nnc(-c2ccccc2F)s1)Nc1ccccc1F,–,-21.5
O=C1NC(=Nc2ccccc2)S/C1=C\c1ccccc1,7.57 µM (active),–
c1ccc(-c2nnc(-c3ccccc3)o2)cc1,1.9 µM (active),–
O=C(Nc1nccc(-c2cccs2)n1)c1cccs1,10.7 µM (active),–
O=c1oc(CCCO)cc2ccc(C#Cc3ccsc3)cc12,2.39 µM (active),–

SMILES,Potency,"activity, negative = inhibition [%]"
Fc1cccc(Cc2c(-c3ccco3)nc3ccc(Br)cn23)c1,5.36 µM (active),–
O=[N+]([O-])c1ccc(/C=N/N=C/c2ccc([N+](=O)[O-])o2)o1,–,3.61
COc1cc2c(cc1NC(=O)c1ccccc1F)CCCC2,8.49 µM (active),–
CC1CCN(CC2C(=O)O[C@@H]3C[C@@]4(C)CCC[C@H](C)C4=C[C@H]23)CC(C)(C)C1 (some centres undefined),–,-1.7
Oc1ccc2ccccc2c1N=Nc1ccccn1,10.7 µM (active),–
O=C(O)c1ccc(/C=C2\COc3ccccc3C2=O)cc1,9.53 µM (active),–
Cc1csc2nc(NC(=O)c3ccccc3)sc(=O)c12,2.39 µM (active),–
O=C(Nc1nc(=O)c2ccccc2s1)c1ccccc1,1.07 µM (active),–
CC1(C)C(=O)OC(/C=C/c2cccc([N+](=O)[O-])c2)C(C)(C)C1=O (centres undefined),–,1.52
COC(=O)c1cc(S(=O)(=O)C(C)C)c(S(C)=O)s1 (centres undefined),–,1.94
C/C(=N\Nc1ccccn1)c1cccs1,2.39 µM (active),–
O=C(Nc1ccccc1C(=O)N/N=C/c1ccco1)c1ccccc1,7.57 µM (active),–
O=C(CC(=O)c1ccccn1)c1ccccc1,5.36 µM (active),–
COc1ccccc1-c1nnc(NC(C)=O)s1,2.69 µM (active),–
COc1ccc(Cl)cc1C(=O)O/N=C(\N)c1ccncc1,–,-28.3
O=C1N/C(=C\c2ccsc2)C(=O)N1Cc1ccc(F)cc1,–,-2.1
S=c1[nH]nc(-c2ccco2)n1/N=C/C(Cl)=C/c1ccccc1,13.5 µM (active),–
CCC1C/C(=C/c2cccs2)C(=O)/C(=C/c2cccs2)C1 (centres undefined),–,-23.6
CSc1nsc(SC)c1NC(=O)Nc1ccccn1,–,-27.9
COc1ccccc1NC(=O)c1ccc(Cl)c(S(=O)(=O)NCc2ccco2)c1,–,-25.3
COc1ncccc1-c1cc2nc(NCCNC(C)=O)n(C)c(=O)c2s1,15.1 µM (active),–
COC(=O)C1=C(C)N(C)C(=O)/C1=C\c1ccco1,–,-22.6
COc1cccc(NC(=O)c2nn(C)cc2Br)c1,12 µM (active),–
O=C1c2cccc3cccc(c23)C(=O)N1CCCN(C(=O)c1cccs1)c1cccc(F)c1,–,5.37
CCOC(=O)c1ccc(NC(=O)c2nc(S(=O)(=O)Cc3ccccc3)ncc2Cl)cc1,1.69 µM (active),–
Clc1nc(NCc2ccco2)nc(N2CCCCC2)n1,–,-3.37

SMILES,Potency,"activity, negative = inhibition [%]"
O=C(C=Cc1ccccc1Cl)c1ccccc1,0.953 µM (active),–
Cc1ccc(Cc2c(-c3ccco3)nc3c(C)cc(Br)cn23)cc1,5.36 µM (active),–
COc1ccc(-c2nnc3c4ccccc4c(C)nn23)cc1,7.57 µM (active),–
O=S(=O)(c1ccc(F)cc1)c1snnc1-c1ccccc1,–,-23.6
O=C(N/N=C/c1ccsc1)c1ccc2ccccc2n1,10.7 µM (active),–
N#CC1CC(c2ccccc2)=NN1c1ccccc1[N+](=O)[O-] (centres undefined),3.79 µM (active),–
Cc1c(=O)n(OCc2ccccc2)c2ccccc2[n+]1[O-],–,-2.37
COc1ccc(-c2cc3ccccc3c(=O)o2)cc1,0.478 µM (active),–
O=C(NC(=S)Nc1cccc2cccnc12)c1cccs1,0.953 µM (active),–
Cc1nc(NC(=O)c2ccc(Br)o2)ccc1Br,9.53 µM (active),–
O=C(Nc1nc2ccc(F)cc2s1)c1ccc([N+](=O)[O-])o1,2.13 µM (active),–
O=C(/C=C/c1ccco1)Nc1cccnc1Cl,6.01 µM (active),–
C(=N\Nc1nc2ccccc2[nH]1)/c1c[nH]c2ccccc12,1.35 µM (active),–
COc1ccc(/C=C2/CCCC(CN(C)C)C2=O)cc1 (centres undefined),3.38 µM (active),–
COc1ccccc1C(=O)COC(=O)c1cccs1,2.69 µM (active),–
FC(F)(F)c1cc(-c2ccco2)nc(-n2nnc3ccccc32)n1,–,-18.6
O=C(NC(=S)Nc1ccc(Cl)cn1)c1cccs1,0.151 µM (active),–
O=C(/C=C/c1ccco1)NC(=S)Nc1ccccc1N1CCCC1,–,-27.1
O=C(N=Nc1c(O)[nH]c2ccccc12)c1ccco1,3.01 µM (active),–
O=C(NCc1ccco1)c1cccnc1-c1nc2ccccc2s1,10.7 µM (active),–
CN(C)c1oc(/C=C/c2ccccc2)nc1C#N,8.49 µM (active),–
Cc1nn(C)c(C)c1/C=C(/C(=O)C(C)(C)C)n1cncn1,–,-4.22
NC(=O)c1c(NC(=O)c2ccco2)sc2c1CCC2,2.13 µM (active),–
O=C(N/N=C\C=C\c1ccco1)c1cc(-c2ccc3ccccc3c2)n[nH]1,5.36 µM (active),–
CCNc1ccc(-c2nc(-c3ccco3)no2)cc1[N+](=O)[O-],0.19 µM (active),–
CCN1C(=O)/C(=C\c2ccco2)C(C(=O)OC)=C1C,–,-1.69
